Screening results deposited in PubChem by National Center for Advancing Translational Sciences (NCATS).
DT40 TDP1 no CPT: qHTS for Inhibitors of human tyrosyl-DNA phosphodiesterase 1 (TDP1): qHTS in cells in absence of CPT; DT40 Tdp1-/- hTDP1 cells, no CPT, ATP luminescence, 48 h; Potency, µM (highest dose often 46.2 µM), inactives show at the top dose activity change, negative = growth inhibition, most hits filed as inhibitors; 420,000 tested, 15% active; also: nearly all actives have a fitted effect of over 55% in size
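DT40 Tdp1-/-;hTDP1 cells, no CPT (DMSO vehicle only), 400 cells/well; compounds pin-transferred; ≥48 hr, 37 °C; CellTiter-Glo 30 min RT dark, luminescence read.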
KB-3-1 tox: kills parental KB-3-1 adenocarcinoma cells; KB-3-1 viability, CellTiter-Glo ATP luminescence, 72 h; Potency, µM (highest dose often 46.1 µM), most hits filed as cytotoxic; 400,000 tested, 1.4% active; also: nearly all actives have a fitted effect of over 60% in size
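72 h, 37 °C compound treatment of KB-3-1 parental cells; CellTiter-Glo added, 10 min, luminescence read. Data corrected against DMSO-only plates and normalized before curve fitting.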
HT1080 IDH1KD tx: kills HT-1080 cells with IDH1 knockdown. 360,000 tested, 2% active. Potency, µM (titrated, usually from 46.1 µM), for inactives: top-dose activity, negative = toxicity, most hits filed as cytotoxic. HT-1080 IDH1 knockdown viability, ATP luminescence, 48 h. AID 686971;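 also: 0% = DMSO wells and -100% = cell-free medium wells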
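In this qHTS, HT-1080 cells depleted of IDH1 are exposed for 48 h at 37 °C to compound titrations. Toxicity is scored from CellTiter-Glo luminescence, with DMSO as full viability and medium alone as none.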
HT1080NT lethal: kills 2HG-producing HT-1080-NT fibrosarcoma cells. AID 686970. HT-1080-NT fibrosarcoma viability, CellTiter-Glo ATP luminescence, 48 h. 360,000 tested, 1.6% active. Potency, µM (series often up to 46.1 µM), inactives show at the highest dose activity, negative = less viability, usual class: cytotoxic;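 also: NT is the 2HG producing partner of a matched IDH1 knockdown line; 0% = DMSO-treated cells and -100% = media-only wells without cells; nearly all actives have a fitted effect of over 55% in size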
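A 48-hour cytotoxicity screen used HT-1080-NT cells plated 2 hours before compound delivery. ATP-based CellTiter-Glo luminescence measured viability, normalized to DMSO and no-cell controls.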
KB-V1 MDR tox: KB-V1 MDR subline cytotoxicity; KB-V1 MDR cells viability, CellTiter-Glo, 72 h; Potency, µM (top dose mostly 46.1 µM), hits mostly cytotoxic; 400,000 tested, 3.4% active; AID 1347076; also: nearly all actives have a fitted effect of over 60% in size
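Readout: CellTiter-Glo luminescence, 10 min after addition. Cells: KB-V1 MDR subline, 72 h at 37 degrees C with compound. Analysis: corrected, normalized data fitted to concentration-effect curves.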
TDP1 cell CPT: growth inhibition of DT40 Tdp1-/-;hTDP1 cells with camptothecin (screen for TDP1 inhibitors); 420,000 tested, 12% active; Potency, µM (series often up to 46.2 µM), inactives show at the top dose activity change, negative = growth inhibition, usual class: inhibitors; chicken DT40 Tdp1-/-;hTDP1 cells + 20 nM CPT, ATP luminescence, 48 h; also: nearly all actives have a fitted effect of over 55% in size
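Chicken DT40 Tdp1-/- cells stably complemented with human TDP1 were seeded at 400 cells/well in medium containing 20 nM camptothecin, exposed to pin-transferred compounds, and grown at 37 °C for at least 48 hr. Viability was read as ATP luminescence.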
Starred values were filed as active, the others as inactive; i = inactive; ? = inconclusive; / = no result given; ! = not confirmed by another sample; [ ] = dose if it differs, or a comment. A selection: hits, their analogues and other compounds. The true share with any hit is near 19%. Calls follow the shape of the dose curve; as a rule, active = well fitted curve in the direction sought with a large enough effect; inconclusive = small, poorly fitted or top-dose-only effect, or another doubt; inactive = no such curve, though single readings can be large; an effect the other way counts as inactive or inconclusive. Unless noted, % is scaled to controls: 0 for no effect and ±100 for the full control effect; potency is read from the fitted curve at half-maximal effect.

SMILES	DT40 TDP1 no CPT	KB-3-1 tox	HT1080 IDH1KD tx	HT1080NT lethal	KB-V1 MDR tox	TDP1 cell CPT
Cc1nc2cnc(N3CCNCC3)nc2n(C)c1=O	-19%	/	/	/	/	10%
CC(=O)OC1CC(OC2C(O)CC(OC3C(O)CC(OC4CCC5(C)C(CCC6C5CCC5(C)C(C7=CC(=O)OC7)CCC65O)C4)OC3C)OC2C)OC(C)C1OC1OC(CO)C(O)C(O)C1O (stereo unspecified)	0.41µM*	?	0.052µM*	0.082µM*	0.41µM*	0.58µM*
O=P(O)(O)CN1CCNCCN(CP(=O)(O)O)CCNCC1	6.5µM*	?	15µM*	3%	?	6.5µM*
COc1cc2nc(N3CCCN(C)CC3)nc(N(C)C3CCN(C)CC3)c2cc1OC	6.3µM*	i	/	/	i	6.3µM*
CC1CCC(NC(=O)CNC(=S)N2CC3CC(C2)c2cccc(=O)n2C3)CC1 (stereo unspecified)	24%	i	2%	16%	i	4%
NC(=O)CN1CCCC1=O	2.9µM*!	?	3%	-11%	i	-9%[21.1 µM]
CCOC(=O)[C@]12Cc3ccccc3[C@H]1N(C(C)C)C(=O)c1cc(OC)ccc12	15µM*	3.7µM*	16µM*	?	4.1µM*	23µM*
CCN(CC)S(=O)(=O)c1ccc2c(c1)c(=O)c(C(=O)NCc1ccccc1OC)cn2C	18µM*	i	/	/	i	23µM*
OCC1CO1 (stereo unspecified)	2%	i	4%	3%	i	16%
O=c1c2ccccc2nc(-c2cccs2)n1-c1ccccc1	23µM*	i	-1%	-2%	?	?
c1ccc(C(c2ccccc2)c2cccnc2)cc1	?	i	-20%	0%	i	-30%
CP(=O)(Nc1ccc(Cl)cc1)c1nc2c(s1)CCCC2 (stereo unspecified)	?	i	-9%	2%	i	?
COP(=O)(OC)C1(Nc2ccc(C)cc2)CCCCC1	?	i	2%	0%	i	?
Cc1oc(-c2ccc(Cl)cc2)nc1CN1C(=O)CN=C(c2ccccc2)c2ccccc21	15µM*	i	/	/	i	?
Cc1ccc(NC(=O)CN2C(=O)CN=C(c3ccccc3)c3ccccc32)cc1	?	i	/	/	i	?
CCN1CCN(c2ccc(N)c(C)c2)CC1	?	i	-3%	-2%	i	?
FC(F)(F)c1nc(N2CCN(c3ccccc3)CC2)nc2c1CCCCC2	18µM*	i	-13%	-3%	i	?
COc1ccc(C/C(=N\OC(C)=O)c2ccc(OC)cc2)cc1	?	i	-13%	-6%	i	-4%
O=C(/C=C/c1ccccc1)c1c(O)n(CCc2ccccc2)c(=O)[nH]c1=O	2.6µM*	15µM*	-22%	-11%	6.5µM*	5.2µM*
Nc1c(Br)cc2c3c(cccc13)-c1ccccc1-2	5.2µM*	?	?	-28%	i	8.2µM*
COc1ccc(CN2CCN(c3ncnc4sc5c(c34)CCCC5)CC2)cc1F	5.2µM*	/	/	/	/	8.2µM*
O=C(c1ccc(CNS(=O)(=O)c2ccccc2)cc1)N1CCC2(CC1)OCCO2	-18%	i	0%	4%	i	-24%
CC(=O)NCC1=C(c2cccc3ccccc23)C[C@@H]2CC[C@H]1N2Cc1ccco1	?	i	-1%	1%	i	?
COC(=O)C1=C(c2ccc(C(C)=O)cc2)C[C@@H]2CC[C@H]1N2C(=O)NCc1ccc2c(c1)OCO2	?	i	-3%	1%	i	-30%
O=C(NCC1=C(c2cccc3ccccc23)C[C@@H]2CC[C@H]1N2Cc1ccco1)c1cccs1	15µM*	?	?	?	i	?
SMILES	DT40 TDP1 no CPT	KB-3-1 tox	HT1080 IDH1KD tx	HT1080NT lethal	KB-V1 MDR tox	TDP1 cell CPT
CN1CCN(c2ccc([N+](=O)[O-])c(NCc3ccco3)c2)CC1	?	i	6%	2%	12µM*	-2%
COC(=O)C1=C(c2cccc(OCc3ccccc3)c2)C[C@@H]2CC[C@H]1N2C(=O)NCc1ccc(C(C)(C)C)cc1	21µM*	i	1%	-4%	i	?
CC(CC(C)(C)N1CC1)=NO	3.3µM*	i	11%	14%	i	2.9µM*
O=S(=O)(O)C(F)(F)C(F)(F)C(F)(F)C(F)(F)C(F)(F)C(F)(F)C(F)(F)C(F)(F)F	?	/	/	/	/	-21%[92.5 µM]
COc1ccc2c(c1)[nH]c1c(C)nccc12	20µM*	?	-7%	0%	23µM*!	13µM*
Cc1cccc(-n2c(-c3cccs3)nc3ccccc3c2=O)c1	?	i	3%	7%	?	16µM*
C[C@]12CCC3C(CC[C@H]4C[C@H](O)CC[C@]34C)C1[C@@H](O)[C@@H](O)[C@@H]2O (stereo partly specified)	-9%	i	6%	2%	i	11%
COC(=O)C1=C(c2ccc(-c3ccccc3)c(F)c2)C[C@@H]2CC[C@H]1N2C(=O)NCCOc1ccc(OC)cc1	15µM*	?	-14%	0%	?	15µM*
CN(C)C(=O)Oc1ccc(-c2cn3cc(Cl)ccc3n2)cc1	?	i	-11%	-2%	4.1µM*	?
Cc1ccc(/C=N/n2c(-c3ccccc3)csc2=S)cc1	?	/	/	/	/	15µM*
N[C@@H](CCCCP(=O)(O)O)C(=O)O	-8%	/	/	/	/	14%
Cc1ccc(-c2cc(-c3ccccc3)cc(-c3ccccc3)[n+]2-c2ccccc2C(=O)O)cc1	9.2µM*	?	-13%	-26%	i	9.2µM*
CC(C)CCOC(=O)c1c(N)n(CC2CCCO2)c2nc3ccccc3nc12 (stereo unspecified)	21µM*	i	-8%	-17%	?	?
Cc1ccc(C)c(CN2CCC(n3nnc4cc(F)ccc43)CC2)c1	?	i	-4%	-6%	i	?
Cn1c(O)c(C=NC2C(=O)C3(C)CCC2C3(C)C)c(=O)n(C)c1=O (stereo unspecified)	-4%	i	-4%[9.24 µM]	3%	i	2%
CCN(CC)C(=O)c1ccc(NC(=O)CN2CCc3cc(OC)c(OC)cc3C2)cc1	-9%	i	-5%	0%	i	5%
